Results on four molecules are retold here after PubChem BioAssay (EPA / NIEHS).

For test [1], the target named is Glucocorticoid receptor (Homo sapiens) (UniProt P04150). Description: ATG_GR_TRANS: Attagene TRANS-FACTORIAL HepG2 Assay for human Glucocorticoid Receptor (GR) (AID 2282978; active = hit-call score of the fitted dose curve at least 0.9, where 1 is the maximum;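 also: activators score as hits since higher reporter transcript over DMSO is fitted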). The settings on record: HepG2 Attagene TRANS GR reporter, mRNA transcription. The method in brief: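 Readout is reporter transcript from a chimeric GR-Gal4 acting on GAL4-UAS in transfected human HepG2 liver cells after 24 h exposure, quantified by RT-PCR and capillary electrophoresis. Activation fitted upward against DMSO.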

For test [2], the target named is Bile acid receptor (Homo sapiens) (UniProt Q96RI1). Description: ATG_FXR_TRANS: Attagene TRANS-FACTORIAL HepG2 Assay for Farnesoid X Receptor (FXR) (AID 2282979; active = hit-call score of the fitted dose curve at least 0.9, where 1 is the maximum;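 also: hits raise reporter mRNA above DMSO so AC50 marks FXR activation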). Particulars: HepG2 Attagene TRANS FXR-GAL4 reporter transcription. The procedure, abridged:
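HepG2 cells transiently transfected with reporter constructs in which a chimeric FXR-GAL4 protein drives a GAL4-UAS reporter; 24 h compound exposure. Reporter mRNA measured by RT-PCR, FAM labelling, HpaI digestion and capillary electrophoresis; gain-of-signal versus DMSO.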

The nature of test [3]: ATG_M_06_TRANS: Attagene TRANS-FACTORIAL HepG2 Assay for M06 Transcription Factor (Internal Marker) (AID 2282983; active = hit-call score of the fitted dose curve at least 0.9, where 1 is the maximum). Particulars: HepG2 Attagene TRANS M06 internal marker reporter. The procedure, abridged:
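In this multiplexed HepG2 system, compounds are incubated 24 h with cells carrying GAL4-UAS reporter units. Reporter RNA is amplified and resolved by capillary electrophoresis, and induction is scored against DMSO.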

Test [4] concerns the target Transcriptional activator Myb (Homo sapiens) (UniProt P10242). Description: ATG_Myb_CIS: Attagene CIS-FACTORIAL HepG2 Assay for human Myeloblastosis (Myb) Proto-Oncogene Transcription Factor (AID 2282986). The settings on record: HepG2 Attagene CIS-FACTORIAL Myb reporter transcription; actives raise or lower the signal. The method in brief: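 Reporter mRNA is quantified by RT-PCR and capillary electrophoresis 24 h after dosing HepG2 cells transfected with cis-regulated reporter units, which track endogenous transcription factor activity. Gain and loss of signal are fitted versus DMSO baseline.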

Test [5] concerns the target Nuclear respiratory factor 1 (Homo sapiens) (UniProt Q16656). Description: ATG_NRF1_CIS: Attagene CIS-FACTORIAL HepG2 Assay for human Nuclear Respiratory Factor 1 (NRF1) Orphan Gene (AID 2282987). Particulars: HepG2 NRF1 cis-element reporter, Attagene multiplex; actives raise or lower the signal. The method in brief:
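Endogenous NRF1-driven reporter transcription in transfected HepG2 cells after 24 h treatment. Readout: RT-PCR products, 6-FAM labelled and resolved by capillary electrophoresis; changes fitted both directions relative to DMSO.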

A short description of test [6]: ATG_NFI_CIS: Attagene CIS-FACTORIAL HepG2 Assay for human Nuclear Factor I (NFI) (AID 2282989). Particulars: HepG2 cis-regulatory reporter, NFI response element transcription; actives raise or lower the signal. The procedure, abridged: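 After transient transfection of HepG2 with cis-promoter reporter constructs and 24 h dosing, RNA is reverse-transcribed, amplified, 6-FAM end-labelled and HpaI-digested before capillary analysis. Bidirectional curve fitting against DMSO.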

Test [7] has as its target Myc proto-oncogene protein (Homo sapiens) (UniProt P01106). Description: ATG_Myc_CIS: Attagene CIS-FACTORIAL HepG2 Assay for human Myelocytomatosis (Myc) Proto-Oncogene Transcription Factor (AID 2282990). The settings on record: HepG2, Attagene cis-reporter transcription factor activity; actives raise or lower the signal. The procedure, abridged:
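HepG2, transient MRTU transfection (cis promoters, endogenous TFs); 24 h dosing; TriZol RNA → oligo(dT) RT → PCR → 6-FAM primer extension → HpaI cut → CE. Bidirectional fit vs DMSO.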

Test [8] in a line: ATG_NF_kB_CIS: Attagene CIS-FACTORIAL HepG2 Assay for human Nuclear Factor Kappa B (NF-kB) (AID 2282991). The settings on record: HepG2 Attagene cis-factorial NF-kB reporter mRNA; actives raise or lower the signal. The method in brief: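 Readout is reporter transcript level, gain or loss versus DMSO, measured 24 h post-dose via RT-PCR, fluorescent labelling and capillary electrophoresis. Human HepG2 liver cells carried transiently transfected CIS reporter constructs reflecting endogenous factors.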

Test [9] can be described thus: ATG_NRF2_ARE_CIS: Attagene CIS-FACTORIAL HepG2 Assay for human Nuclear Factor Erythroid 2 Related Factor 2 (NFR2) response to Antioxidant Response Elements (ARE) (AID 2282992). Particulars: HepG2 Attagene ARE/NRF2 reporter, transcription factor activity; actives raise or lower the signal. The method in brief: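 Using transiently transfected HepG2 cells exposed for 24 h, reporter mRNA levels were determined by RT-PCR with fluorescent primer extension and capillary electrophoresis, analysed for gain or loss of signal against DMSO.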

The nature of test [10]: ATG_Oct_MLP_CIS: Attagene CIS-FACTORIAL HepG2 Assay for human Octamer-Binding Transcription Factor (Oct) (AID 2282993). The settings on record: HepG2 Attagene cis-factorial Oct reporter, mRNA; actives raise or lower the signal. The procedure, abridged:
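Cells of the HepG2 line express promoter-controlled reporter sequences whose mRNA levels, after 24 h treatment, are measured by RT-PCR and capillary electrophoresis. Increases and decreases are scored relative to DMSO.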

For test [11], the target named is Cellular tumor antigen p53 (Homo sapiens) (UniProt P04637). Description: ATG_p53_CIS: Attagene CIS-FACTORIAL HepG2 Assay for human p53 Transcription Factor (AID 2282994). Particulars: HepG2 p53 cis-element reporter, Attagene mRNA; actives raise or lower the signal. The method in brief:
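In HepG2 cells, reporter transcription units under cis-regulatory promoters were transiently introduced. Following 24 h treatment, RNA was processed to labelled, digested cDNA fragments read by capillary electrophoresis; fitting was bidirectional versus DMSO.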

Test [12] in a line: BSK_3C_uPAR: BioMAP Diversity Plus: 3C Assay for Urokinase-type plasminogen activator receptor (uPAR) Biomarker Activity (AID 2282998). The settings on record: BioMAP 3C HUVEC, uPAR biomarker ELISA; actives raise or lower the signal. The method in brief:
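Endothelial primary cells of human umbilical vein origin received test chemical; 24 h later uPAR was assayed by ELISA. Fitting was bidirectional, DMSO as negative control.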
In general terms: In an ELISA, binding on a coated surface is turned into a signal by an enzyme label.

The nature of test [13]: BSK_3C_VCAM1: BioMAP Diversity Plus: 3C Assay for Vascular cell adhesion molecule 1 (VCAM1) Biomarker Activity (AID 2282999). The settings on record: BioMAP 3C HUVEC, VCAM1 ELISA, cytokine-stimulated; actives raise or lower the signal. The method in brief:
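Activity fitted in both directions relative to DMSO, with ELISA measurement of the surface marker on primary HUVEC (3C) at 24 h post-treatment; parallel SRB staining (0.1% SRB, TCA-fixed, 560 nm) flagged overt cytotoxicity.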

Test [14] can be described thus: BSK_4H_Eotaxin3: BioMAP Diversity Plus: 4H Assay for Eotaxin 3 Biomarker Activity (AID 2283000).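 As to outcome: CCL26 protein level quantified by ELISA in parallel with SRB cytotoxicity check.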 Particulars: primary human endothelial cells (HUVEC); actives raise or lower the signal. The procedure, abridged: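 HUVEC, 24 h post-dose, ELISA for Eotaxin-3/CCL26. Gain or loss of signal fitted bidirectionally vs DMSO baseline.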
A short description of test [15]: ATG_M_32_TRANS: Attagene TRANS-FACTORIAL HepG2 Assay for M32 Transcription Factor (Internal Marker) (AID 2282984; active = hit-call score of the fitted dose curve at least 0.9, where 1 is the maximum;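 also: transcript level of a background control reporter unit measured by RT-PCR and capillary electrophoresis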). Particulars: HepG2 Attagene TRANS M32 internal marker reporter. The procedure, abridged: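 Internal background reporter in transfected HepG2: after 24 h chemical exposure, RNA reverse-transcribed, reporter cDNA amplified, fluorescently labelled and HpaI-cut, then sized by capillary electrophoresis. Gain of signal fitted against DMSO control.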

Test [16] addresses Nuclear receptor subfamily 4 group A member 2 (Homo sapiens) (UniProt P43354). Description: ATG_NURR1_TRANS: Attagene TRANS-FACTORIAL HepG2 Assay for human Nuclear Receptor Related Protein 1 (NURR1) (AID 2282985; active = hit-call score of the fitted dose curve at least 0.9, where 1 is the maximum). Particulars: HepG2 Attagene TRANS reporter, mRNA readout. The procedure, abridged:
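Reporter transcript induction, measured by RT-PCR with fluorescent labelling, HpaI digestion and capillary electrophoresis, after 24 hr dosing of human HepG2 cells transiently expressing an exogenous NR-Gal4 fusion with GAL4-UAS-driven reporters; DMSO as baseline.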

Test [17] is described as follows: BSK_3C_TissueFactor: BioMAP Diversity Plus: 3C Assay for Tissue Factor Biomarker Activity (AID 2282997). Particulars: BioMAP 3C HUVEC, tissue factor biomarker readout; actives raise or lower the signal. The procedure, abridged: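 Readout: Tissue Factor ELISA. Cells: human primary umbilical vein endothelium. Time: 24 h after dosing. Analysis: bidirectional fit, DMSO baseline.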

In test [18] the target is Hepatocyte nuclear factor 4-alpha (Homo sapiens) (UniProt P41235). Description: ATG_HNF4a_TRANS: Attagene TRANS-FACTORIAL HepG2 Assay for human Hepatocyte Nuclear Factor 4 alpha (HNF4a) (AID 2282982; active = hit-call score of the fitted dose curve at least 0.9, where 1 is the maximum). Particulars: HepG2 HNF4a transactivation reporter, mRNA readout. The method in brief: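 Activity of an exogenous HNF4a–Gal4 fusion scored as induced GAL4-UAS reporter transcripts after 24 h chemical exposure of transfected human HepG2 cells. Read-out via RT-PCR with 6-FAM labelling and capillary electrophoresis; rise over DMSO baseline.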

Inconclusive results are not listed. Activity calls are given as the source filed them. The calls were made as follows, unless noted: active = hit-call score of the fitted dose curve at least 0.9, where 1 is the maximum; inactive = score below 0.9.

Sequence of Bile acid receptor (Homo sapiens) (Q96RI1 whole entry, looked up, the tested form may be a part): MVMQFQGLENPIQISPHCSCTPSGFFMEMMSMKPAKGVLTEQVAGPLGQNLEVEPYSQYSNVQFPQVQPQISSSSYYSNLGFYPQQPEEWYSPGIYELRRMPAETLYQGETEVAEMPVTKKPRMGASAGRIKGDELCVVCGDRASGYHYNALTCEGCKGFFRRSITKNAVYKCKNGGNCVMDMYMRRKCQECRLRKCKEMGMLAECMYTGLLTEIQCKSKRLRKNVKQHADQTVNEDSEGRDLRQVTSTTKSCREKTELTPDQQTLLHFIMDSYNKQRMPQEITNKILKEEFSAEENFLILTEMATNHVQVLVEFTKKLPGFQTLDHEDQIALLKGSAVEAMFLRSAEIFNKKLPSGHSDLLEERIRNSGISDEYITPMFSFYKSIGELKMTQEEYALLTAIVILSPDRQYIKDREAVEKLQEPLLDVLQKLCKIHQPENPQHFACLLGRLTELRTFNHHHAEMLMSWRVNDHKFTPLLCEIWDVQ
Sequence of Glucocorticoid receptor (Homo sapiens) (P04150 whole entry, looked up, the tested form may be a part): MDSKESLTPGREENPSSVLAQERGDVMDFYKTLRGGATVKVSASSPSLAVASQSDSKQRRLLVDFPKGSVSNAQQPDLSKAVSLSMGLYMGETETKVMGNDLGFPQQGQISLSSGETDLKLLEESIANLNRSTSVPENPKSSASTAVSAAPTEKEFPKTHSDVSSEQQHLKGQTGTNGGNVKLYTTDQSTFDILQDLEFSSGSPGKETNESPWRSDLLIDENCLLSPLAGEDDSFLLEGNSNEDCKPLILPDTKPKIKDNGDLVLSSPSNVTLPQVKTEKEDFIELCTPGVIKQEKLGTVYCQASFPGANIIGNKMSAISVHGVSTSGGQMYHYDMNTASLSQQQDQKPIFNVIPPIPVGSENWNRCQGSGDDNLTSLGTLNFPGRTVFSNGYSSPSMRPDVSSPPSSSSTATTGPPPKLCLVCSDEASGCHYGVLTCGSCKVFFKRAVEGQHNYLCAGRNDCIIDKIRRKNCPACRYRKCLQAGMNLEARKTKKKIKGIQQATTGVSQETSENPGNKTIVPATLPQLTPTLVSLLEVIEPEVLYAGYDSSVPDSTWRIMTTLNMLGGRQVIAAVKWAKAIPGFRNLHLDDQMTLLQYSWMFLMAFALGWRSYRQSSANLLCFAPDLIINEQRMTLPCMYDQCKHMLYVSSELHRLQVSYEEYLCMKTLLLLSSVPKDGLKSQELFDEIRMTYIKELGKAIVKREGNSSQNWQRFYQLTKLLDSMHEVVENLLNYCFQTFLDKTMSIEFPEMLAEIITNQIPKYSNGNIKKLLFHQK
Sequence of Nuclear receptor subfamily 4 group A member 2 (Homo sapiens) (P43354 whole entry, looked up, the tested form may be a part): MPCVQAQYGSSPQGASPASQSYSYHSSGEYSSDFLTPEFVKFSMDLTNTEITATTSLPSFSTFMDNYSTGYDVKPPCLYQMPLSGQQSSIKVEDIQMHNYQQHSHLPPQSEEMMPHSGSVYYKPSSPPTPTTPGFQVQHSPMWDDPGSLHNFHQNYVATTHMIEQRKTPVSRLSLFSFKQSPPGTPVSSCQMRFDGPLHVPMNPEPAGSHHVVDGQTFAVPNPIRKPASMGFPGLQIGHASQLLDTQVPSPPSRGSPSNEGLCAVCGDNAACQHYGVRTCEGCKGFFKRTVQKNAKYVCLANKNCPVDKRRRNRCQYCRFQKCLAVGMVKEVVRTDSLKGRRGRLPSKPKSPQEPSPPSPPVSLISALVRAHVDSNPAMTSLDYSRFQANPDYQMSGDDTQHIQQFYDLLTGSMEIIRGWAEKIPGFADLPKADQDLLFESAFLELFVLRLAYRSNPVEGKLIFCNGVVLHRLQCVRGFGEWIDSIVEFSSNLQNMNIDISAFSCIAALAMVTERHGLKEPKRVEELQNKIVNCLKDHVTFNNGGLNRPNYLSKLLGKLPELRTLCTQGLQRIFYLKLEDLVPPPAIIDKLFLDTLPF
Sequence of Transcriptional activator Myb (Homo sapiens) (P10242 whole entry, looked up): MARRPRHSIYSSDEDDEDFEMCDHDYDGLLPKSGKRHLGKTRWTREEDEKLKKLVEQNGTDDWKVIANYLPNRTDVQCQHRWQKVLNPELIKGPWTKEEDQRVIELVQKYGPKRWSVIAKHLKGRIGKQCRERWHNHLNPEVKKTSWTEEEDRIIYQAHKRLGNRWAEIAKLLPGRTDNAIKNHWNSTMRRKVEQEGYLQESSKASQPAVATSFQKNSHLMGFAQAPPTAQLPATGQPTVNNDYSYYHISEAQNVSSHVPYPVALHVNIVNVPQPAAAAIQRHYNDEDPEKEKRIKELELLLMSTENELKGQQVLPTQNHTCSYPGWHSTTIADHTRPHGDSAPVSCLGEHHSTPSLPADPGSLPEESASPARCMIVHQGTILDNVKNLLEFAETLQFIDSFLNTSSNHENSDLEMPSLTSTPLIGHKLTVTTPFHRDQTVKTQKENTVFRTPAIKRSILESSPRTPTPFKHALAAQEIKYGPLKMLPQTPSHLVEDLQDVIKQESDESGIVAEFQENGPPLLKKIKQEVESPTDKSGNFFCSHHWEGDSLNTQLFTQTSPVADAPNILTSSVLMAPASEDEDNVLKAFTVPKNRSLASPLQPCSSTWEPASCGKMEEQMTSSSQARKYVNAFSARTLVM
Sequence of Cellular tumor antigen p53 (Homo sapiens) (P04637 whole entry, looked up, the tested form may be a part): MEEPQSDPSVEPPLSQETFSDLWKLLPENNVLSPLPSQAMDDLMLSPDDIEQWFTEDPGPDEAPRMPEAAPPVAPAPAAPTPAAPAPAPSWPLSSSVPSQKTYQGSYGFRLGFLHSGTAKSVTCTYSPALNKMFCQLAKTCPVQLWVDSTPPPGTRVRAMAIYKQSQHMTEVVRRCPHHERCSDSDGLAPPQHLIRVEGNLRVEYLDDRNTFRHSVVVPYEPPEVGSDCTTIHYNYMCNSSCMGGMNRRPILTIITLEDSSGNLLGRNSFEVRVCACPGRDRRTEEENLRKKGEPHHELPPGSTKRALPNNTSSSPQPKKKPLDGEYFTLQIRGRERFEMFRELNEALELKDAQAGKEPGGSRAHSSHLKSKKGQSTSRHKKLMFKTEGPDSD
Sequence of Myc proto-oncogene protein (Homo sapiens) (P01106 whole entry, looked up): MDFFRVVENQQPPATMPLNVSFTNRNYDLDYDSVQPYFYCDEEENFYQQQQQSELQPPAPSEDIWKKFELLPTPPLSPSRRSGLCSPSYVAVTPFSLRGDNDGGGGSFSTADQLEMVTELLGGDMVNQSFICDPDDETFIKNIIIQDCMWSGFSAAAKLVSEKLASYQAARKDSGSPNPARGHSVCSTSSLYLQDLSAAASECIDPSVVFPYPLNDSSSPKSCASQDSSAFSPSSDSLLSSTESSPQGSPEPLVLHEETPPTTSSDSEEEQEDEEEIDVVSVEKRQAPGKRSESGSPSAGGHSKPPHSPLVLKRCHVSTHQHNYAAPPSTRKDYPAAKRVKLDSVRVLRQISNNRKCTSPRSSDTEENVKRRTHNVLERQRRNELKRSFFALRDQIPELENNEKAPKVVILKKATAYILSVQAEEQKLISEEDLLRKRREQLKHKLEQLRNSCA
Sequence of Nuclear respiratory factor 1 (Homo sapiens) (Q16656 whole entry, looked up): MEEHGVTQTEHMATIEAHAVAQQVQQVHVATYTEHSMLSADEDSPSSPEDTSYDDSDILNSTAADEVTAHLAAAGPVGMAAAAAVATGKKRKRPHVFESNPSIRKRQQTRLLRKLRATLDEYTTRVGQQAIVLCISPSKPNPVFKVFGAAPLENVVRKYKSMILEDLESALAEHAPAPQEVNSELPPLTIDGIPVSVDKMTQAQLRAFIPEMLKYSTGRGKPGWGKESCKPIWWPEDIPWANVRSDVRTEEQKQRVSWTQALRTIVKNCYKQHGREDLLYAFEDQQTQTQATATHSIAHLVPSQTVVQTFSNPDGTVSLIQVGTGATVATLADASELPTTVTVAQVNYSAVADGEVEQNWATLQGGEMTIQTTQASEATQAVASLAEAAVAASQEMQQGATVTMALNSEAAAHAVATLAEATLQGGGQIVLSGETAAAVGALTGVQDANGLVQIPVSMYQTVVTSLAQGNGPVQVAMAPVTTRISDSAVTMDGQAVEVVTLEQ
Sequence of Hepatocyte nuclear factor 4-alpha (Homo sapiens) (P41235 whole entry, looked up, the tested form may be a part): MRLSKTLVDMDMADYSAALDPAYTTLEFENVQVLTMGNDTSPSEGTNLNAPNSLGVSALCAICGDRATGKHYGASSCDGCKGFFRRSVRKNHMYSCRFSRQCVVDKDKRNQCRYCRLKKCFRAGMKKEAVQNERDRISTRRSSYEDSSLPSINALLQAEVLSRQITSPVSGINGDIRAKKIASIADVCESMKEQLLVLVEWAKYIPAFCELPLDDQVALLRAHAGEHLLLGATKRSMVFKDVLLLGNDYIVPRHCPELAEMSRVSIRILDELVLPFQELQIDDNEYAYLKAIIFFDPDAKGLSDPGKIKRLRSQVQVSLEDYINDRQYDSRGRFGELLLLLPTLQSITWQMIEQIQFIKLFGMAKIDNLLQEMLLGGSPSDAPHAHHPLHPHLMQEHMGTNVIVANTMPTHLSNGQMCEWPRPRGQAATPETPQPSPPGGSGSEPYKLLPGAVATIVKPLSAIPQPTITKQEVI

In the case of `NC(=O)C(F)(F)C(F)(F)F`, the call in test [1], in [2], in test [3], in test [4], in [5] and in test [6] was inactive. Moreover, the outcome in [7], in test [8], in test [9], in test [10], in [11] and in [12] was inactive. The result in test [13] and in [14] was inactive.
Regarding `CC(C)(C)c1ccccc1OP(=O)(Oc1ccccc1)Oc1ccccc1`, the molecule was called inactive in [1], in [2], in test [15], in test [4], in [5] and in [6]. Besides, the result in test [7], in test [8], in test [10] and in [11] was inactive. Further, the AC50 in test [16] was 57.4 µM (active); in test [9], 19.8 µM (active); in test [17], 20 µM (active); in test [12] it was 20 µM (active); in [13], 28.6 µM (active); in test [14], 26.2 µM (active).
With `CCOC(=O)c1ccccc1C(=O)OCC`, the molecule was classed as inactive in test [1], in test [18], in test [3], in test [16], in test [4] and in test [5]. Also, the outcome in [6], in [7], in [8], in [9], in test [10] and in test [11] was inactive. The result in test [17], in [12], in test [13] and in [14] was inactive.
As for `COP(=O)(O)OC`, the outcome in test [1], in test [2], in test [3], in [16], in test [4] and in test [5] was inactive. Also, the call in [6], in test [7], in test [8], in test [9], in [10] and in test [11] was inactive. In addition, the result in test [17] and in [13] was inactive. The AC50 in [12] was 0.062 µM (active).

In general, AC50 refers to the concentration at which the activity in the assay is half-maximal.
